Test results: PubChem BioAssay AID686954 (Sanford-Burnham Center for Chemical Genomics, 2013)
The whole screen tested about 30,000 compounds, of which about 240 (0.8%) were called active. The sample as a whole holds a higher share of actives than the screen did. A number with no mark means an inactive call.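 How the source made its calls: active means at 10 µM dose, at least 30% inhibition, measured as corrected fluorescence normalized to stimulator and neutral control wells; inactive means the rest.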

molecular target: Protein artemis (Homo sapiens) (UniProt Q96SD1); test: Artemis endonuclease inhibitors, primary screen, biochemical, fluorescence intensity, FAM/BHQ-1 hairpin substrate (AID 686954); conditions: recombinant Artemis, quenched FAM hairpin cleavage fluorescence; at 10 µM; hits give high values
Sequence (Q96SD1 whole entry, looked up): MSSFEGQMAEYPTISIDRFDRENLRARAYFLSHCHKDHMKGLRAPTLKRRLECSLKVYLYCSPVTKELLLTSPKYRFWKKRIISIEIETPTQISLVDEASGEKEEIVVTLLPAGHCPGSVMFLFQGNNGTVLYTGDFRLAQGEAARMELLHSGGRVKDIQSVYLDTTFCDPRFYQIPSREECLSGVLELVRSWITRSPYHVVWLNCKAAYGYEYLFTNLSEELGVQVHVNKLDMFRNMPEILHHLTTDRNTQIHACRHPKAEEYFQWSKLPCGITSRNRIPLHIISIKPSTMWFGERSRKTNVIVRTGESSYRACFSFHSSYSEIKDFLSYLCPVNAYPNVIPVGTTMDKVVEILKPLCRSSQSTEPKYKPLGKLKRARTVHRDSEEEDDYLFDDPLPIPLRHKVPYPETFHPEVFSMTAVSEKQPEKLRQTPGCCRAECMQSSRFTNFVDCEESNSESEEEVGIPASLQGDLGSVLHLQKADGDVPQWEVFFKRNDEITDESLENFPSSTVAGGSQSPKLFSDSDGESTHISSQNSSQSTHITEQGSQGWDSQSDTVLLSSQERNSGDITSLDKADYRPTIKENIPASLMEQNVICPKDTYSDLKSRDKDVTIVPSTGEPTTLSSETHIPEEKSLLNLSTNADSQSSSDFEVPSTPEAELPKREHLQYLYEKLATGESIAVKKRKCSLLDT

Q: For `COC(=O)/C=C/C(=O)NCc1ccco1`, which inhibition is on record?
A: The inhibition was 25.1%.

Q: `c1ccc(-c2nccc(-c3ccc(-n4cnc5ccccc54)cc3)n2)nc1` was tested. Which inhibition did it give?
A: The inhibition was 100% (active).

Q: For `CCOC(=O)N1CCN(C(=O)CN(C2CCCCC2)S(C)(=O)=O)CC1`, which inhibition is on record?
A: The inhibition was -1.82%.

Q: How did the inhibition turn out when `CCOc1c(Cl)cc(/C=N/O)cc1OC` was run?
A: Its inhibition is -3.96%.

Q: For `CCC(=O)NC(Nc1nc2ccc(C)cc2s1)(C(=O)OC)C(F)(F)F` (stereo not given), which inhibition is on record?
A: The inhibition was -8.44%.

Q: Which inhibition does the source give for `COc1ccc(-c2nn(-c3ccccc3)cc2C(=O)Nc2nc(CC(C)=O)ns2)cc1` here?
A: Its inhibition is 45.9% (active).

Q: With `CCNc1nc(N)nc(-c2cc(Cl)ccc2OC)n1` as the compound, how does the inhibition read?
A: The inhibition was -15.5%.

Q: Which inhibition does the source give for `O=C(COc1ccc(/C=N/NS(=O)(=O)c2ccccc2)cc1)NCCc1ccccc1` here?
A: Its inhibition is 5.78%.

Q: Which inhibition does the source give for `CCOc1ccc2nc(SC(CC)C(=O)Nc3cc(C)on3)sc2c1` (stereo not given) here?
A: The inhibition was -0.74%.

Q: With `Cc1cc(C)c2c(-n3cccc3)c(NC(=O)OCc3ccccc3)sc2n1` as the compound, how does the inhibition read?
A: The inhibition was 0.14%.

Q: Which inhibition does the source give for `CN1CCN(Cc2c(O)ccc3c2oc(=O)c2ccccc23)CC1` here?
A: The inhibition was -4.24%.

Q: `O=C(Nc1ccccc1Cl)O/N=C(/c1ccccc1)c1ccccn1` was tested. Which inhibition did it give?
A: Its inhibition is 6.79%.

Q: For `O=C(COc1ccc2oc3c(c2c1)CCCC3)Nc1ccccn1`, which inhibition is on record?
A: Its inhibition is -4.41%.

Q: For `CCOC(=O)c1nc(N)sc1C(=O)OCC`, which inhibition is on record?
A: Its inhibition is -6.13%.

Q: With `CCCC(C(=O)NCc1ccco1)N(C(=O)CNS(=O)(=O)c1ccccc1)C1CCCC1` (stereo not given) as the compound, how does the inhibition read?
A: The inhibition was 9.71%.

Q: How did the inhibition turn out when `COC(=O)CSC1=C(C#N)C(c2ccccc2OC)C(C(=O)OC)C(=O)N1` (stereo not given) was run?
A: Its inhibition is -3.1%.

Q: For `Cc1oc2nc(SCC(=O)NCc3cccnc3)nc(N)c2c1C`, which inhibition is on record?
A: Its inhibition is 2.99%.

Q: Which inhibition does the source give for `O=C(c1ccccc1)C(Cn1cncn1)C(Sc1ccccc1)c1ccccc1` (stereo not given) here?
A: The inhibition was 7.82%.

Q: `Cc1nnc(NC(=O)CCCOc2ccccc2)s1` was tested. Which inhibition did it give?
A: The inhibition was -2.98%.

Q: `CCn1c(COc2ccccc2)nnc1SCC(=O)Nc1ccc2c(c1)OCCO2` was tested. Which inhibition did it give?
A: Its inhibition is -7.11%.
